# In publication PMC7862700, “An all-to-all approach to the identification of sequence-specific readers for epigenetic DNA modifications on cytosine”:
# Assays:
# Experiment in all cases: DAPPL (digital affinity profiling via proximity ligation, sequencing); 10 mM Tris-HCl pH 7.5, 50 mM NaCl, 1 mM DTT, 4% glycerol, room temperature, 30 min; GST-TFs on glutathione beads, 16-mer random dsDNA library, 0.1% formaldehyde crosslink after washing; high values mean tight binding
# Settings in all cases: protein: recombinant; tags: N-terminal GST; dsDNA, one strand shown
# ETV5 = ETV5 (Homo sapiens, UniProt P41161 1-510)
# ETV5, sequence (P41161 whole entry, the tested form may be a part): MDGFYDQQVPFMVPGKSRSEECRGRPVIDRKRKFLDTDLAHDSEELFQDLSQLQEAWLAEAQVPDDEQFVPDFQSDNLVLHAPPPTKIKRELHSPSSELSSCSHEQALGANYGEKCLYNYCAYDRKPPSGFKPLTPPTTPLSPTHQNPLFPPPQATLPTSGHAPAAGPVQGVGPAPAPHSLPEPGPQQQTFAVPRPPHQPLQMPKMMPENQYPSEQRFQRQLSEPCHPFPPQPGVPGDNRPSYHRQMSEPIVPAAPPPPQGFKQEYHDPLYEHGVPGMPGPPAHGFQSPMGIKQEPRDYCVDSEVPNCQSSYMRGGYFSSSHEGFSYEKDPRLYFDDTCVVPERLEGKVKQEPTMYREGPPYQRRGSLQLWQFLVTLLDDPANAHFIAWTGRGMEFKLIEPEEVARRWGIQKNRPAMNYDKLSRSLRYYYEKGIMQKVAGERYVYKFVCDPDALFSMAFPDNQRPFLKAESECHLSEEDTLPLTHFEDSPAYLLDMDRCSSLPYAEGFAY
# Procedure, shortened: (§1)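 The binding signal reported is, for every hexamer, its read frequency for a factor over its read frequency for the tag-only sample. Reads came from pools of yeast-expressed, GST-fused human transcription factors on glutathione beads, barcoded with DNA and mixed with that sample, which were incubated with 200 nmole of a random double-stranded 16-mer DNA library in Tris/NaCl/DTT/glycerol buffer at room temperature for 30 min. After washing, the pools were crosslinked with 0.1% formaldehyde, proximity-ligated with BsaI/T4 ligase for 1 h at 37 °C, PCR-amplified and sequenced on an Illumina NextSeq500.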
# SPIC = molecular target: T1, SPIC (Homo sapiens, UniProt Q8N5J4 1-248)
# T1 sequence: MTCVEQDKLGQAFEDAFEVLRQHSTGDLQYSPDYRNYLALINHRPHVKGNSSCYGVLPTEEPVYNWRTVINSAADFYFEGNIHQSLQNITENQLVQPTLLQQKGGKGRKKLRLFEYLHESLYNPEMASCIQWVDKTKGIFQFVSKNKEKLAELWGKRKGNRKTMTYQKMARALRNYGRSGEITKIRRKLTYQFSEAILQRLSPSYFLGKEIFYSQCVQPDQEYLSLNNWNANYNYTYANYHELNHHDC
# Procedure, shortened: as §1
# ELF4 = ELF4 (Homo sapiens, UniProt Q99607 1-663)
# ELF4, sequence (Q99607 whole entry): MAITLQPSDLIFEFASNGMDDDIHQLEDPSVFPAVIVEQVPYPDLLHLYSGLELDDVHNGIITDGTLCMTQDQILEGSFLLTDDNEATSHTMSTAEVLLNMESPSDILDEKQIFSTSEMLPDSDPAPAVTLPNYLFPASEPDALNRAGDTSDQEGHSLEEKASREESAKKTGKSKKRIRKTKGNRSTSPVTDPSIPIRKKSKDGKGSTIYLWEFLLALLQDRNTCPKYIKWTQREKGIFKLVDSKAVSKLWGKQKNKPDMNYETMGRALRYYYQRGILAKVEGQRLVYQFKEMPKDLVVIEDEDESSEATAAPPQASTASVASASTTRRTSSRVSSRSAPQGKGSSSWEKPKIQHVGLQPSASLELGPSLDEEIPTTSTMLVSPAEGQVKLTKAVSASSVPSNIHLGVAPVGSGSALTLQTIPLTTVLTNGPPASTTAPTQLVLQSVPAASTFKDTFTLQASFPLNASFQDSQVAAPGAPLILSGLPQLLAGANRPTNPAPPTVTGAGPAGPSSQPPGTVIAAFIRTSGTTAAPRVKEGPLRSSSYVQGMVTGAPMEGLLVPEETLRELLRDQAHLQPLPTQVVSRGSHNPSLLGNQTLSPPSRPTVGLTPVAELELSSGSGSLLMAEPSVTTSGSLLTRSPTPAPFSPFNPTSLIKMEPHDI
# Procedure, shortened: as §1
# ETV1 = ETV1 (Homo sapiens, UniProt P50549 1-477)
# ETV1, sequence (P50549 whole entry): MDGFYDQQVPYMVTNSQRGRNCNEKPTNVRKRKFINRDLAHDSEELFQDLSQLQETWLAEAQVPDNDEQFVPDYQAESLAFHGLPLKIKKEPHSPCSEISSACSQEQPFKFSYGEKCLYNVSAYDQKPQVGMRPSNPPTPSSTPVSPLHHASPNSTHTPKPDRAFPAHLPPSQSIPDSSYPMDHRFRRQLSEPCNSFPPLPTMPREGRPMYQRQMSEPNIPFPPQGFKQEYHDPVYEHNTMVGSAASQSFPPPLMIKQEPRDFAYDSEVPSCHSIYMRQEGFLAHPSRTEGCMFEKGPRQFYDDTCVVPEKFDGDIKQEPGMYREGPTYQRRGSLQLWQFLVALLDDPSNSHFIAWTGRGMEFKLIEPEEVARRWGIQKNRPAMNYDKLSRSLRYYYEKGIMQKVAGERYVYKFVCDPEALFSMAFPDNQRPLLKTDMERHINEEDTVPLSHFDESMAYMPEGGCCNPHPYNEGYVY
# Procedure, shortened: as §1
# ERF = molecular target: T2, ERF (Homo sapiens, UniProt P50548 1-548)
# T2 sequence: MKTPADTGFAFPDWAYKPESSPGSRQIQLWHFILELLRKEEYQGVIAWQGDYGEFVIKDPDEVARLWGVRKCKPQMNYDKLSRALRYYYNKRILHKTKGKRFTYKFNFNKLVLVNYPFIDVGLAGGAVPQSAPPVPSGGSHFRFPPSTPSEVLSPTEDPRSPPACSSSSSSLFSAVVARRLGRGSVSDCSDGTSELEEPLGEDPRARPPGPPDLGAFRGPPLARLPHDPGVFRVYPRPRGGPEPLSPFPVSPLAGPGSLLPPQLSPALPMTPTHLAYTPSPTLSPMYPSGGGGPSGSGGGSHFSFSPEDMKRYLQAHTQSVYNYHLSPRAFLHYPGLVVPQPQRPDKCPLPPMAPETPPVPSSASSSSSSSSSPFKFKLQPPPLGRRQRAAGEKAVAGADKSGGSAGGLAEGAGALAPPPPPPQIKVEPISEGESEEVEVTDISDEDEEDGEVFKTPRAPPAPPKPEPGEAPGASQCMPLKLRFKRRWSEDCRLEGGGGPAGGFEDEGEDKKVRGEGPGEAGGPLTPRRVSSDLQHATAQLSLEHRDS
# Procedure, shortened: as §1
# ETV3L = molecular target: T3, ETV3L (Homo sapiens, UniProt Q6ZN32 1-361)
# T3 sequence: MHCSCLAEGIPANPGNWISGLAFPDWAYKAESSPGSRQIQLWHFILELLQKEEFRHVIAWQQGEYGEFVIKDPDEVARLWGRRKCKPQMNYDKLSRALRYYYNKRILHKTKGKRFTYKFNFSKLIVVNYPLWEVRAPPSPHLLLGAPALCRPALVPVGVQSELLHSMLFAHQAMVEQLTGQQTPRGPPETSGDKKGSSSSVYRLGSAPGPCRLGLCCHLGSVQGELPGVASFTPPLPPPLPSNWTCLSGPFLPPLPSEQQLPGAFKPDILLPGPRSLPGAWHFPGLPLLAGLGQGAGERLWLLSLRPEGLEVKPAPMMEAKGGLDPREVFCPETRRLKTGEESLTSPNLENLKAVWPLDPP
# Procedure, shortened: as §1
# ETS2 = molecular target: T4, ETS2 (Homo sapiens, UniProt P15036 1-469)
# T4 sequence: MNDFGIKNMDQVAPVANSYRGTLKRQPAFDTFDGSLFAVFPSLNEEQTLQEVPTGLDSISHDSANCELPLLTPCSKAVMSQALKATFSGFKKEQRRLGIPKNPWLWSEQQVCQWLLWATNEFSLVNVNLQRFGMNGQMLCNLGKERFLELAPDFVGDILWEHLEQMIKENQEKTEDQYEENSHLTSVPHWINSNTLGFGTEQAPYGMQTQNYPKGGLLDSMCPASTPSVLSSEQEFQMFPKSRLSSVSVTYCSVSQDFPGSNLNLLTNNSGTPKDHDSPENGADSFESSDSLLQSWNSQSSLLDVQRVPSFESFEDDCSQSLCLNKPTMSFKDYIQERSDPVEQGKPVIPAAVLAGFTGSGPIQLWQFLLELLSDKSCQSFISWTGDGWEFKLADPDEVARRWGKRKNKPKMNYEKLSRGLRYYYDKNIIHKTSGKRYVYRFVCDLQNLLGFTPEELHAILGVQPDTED
# Procedure, shortened: as §1
# SPDEF = molecular target: T5, SPDEF (Homo sapiens, UniProt O95238 1-335)
# T5 sequence: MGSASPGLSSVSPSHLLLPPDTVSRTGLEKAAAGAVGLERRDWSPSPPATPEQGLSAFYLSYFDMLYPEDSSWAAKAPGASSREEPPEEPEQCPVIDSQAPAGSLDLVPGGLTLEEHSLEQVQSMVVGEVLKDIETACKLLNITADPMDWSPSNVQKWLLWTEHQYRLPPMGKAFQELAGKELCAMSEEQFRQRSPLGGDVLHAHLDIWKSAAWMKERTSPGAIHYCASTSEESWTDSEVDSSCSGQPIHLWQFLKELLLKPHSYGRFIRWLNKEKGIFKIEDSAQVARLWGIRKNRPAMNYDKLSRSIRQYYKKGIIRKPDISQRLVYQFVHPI
# Procedure, shortened: as §1
# ETV3 = molecular target: T6, ETV3 (Homo sapiens, UniProt P41162-2 1-143)
# T6 sequence: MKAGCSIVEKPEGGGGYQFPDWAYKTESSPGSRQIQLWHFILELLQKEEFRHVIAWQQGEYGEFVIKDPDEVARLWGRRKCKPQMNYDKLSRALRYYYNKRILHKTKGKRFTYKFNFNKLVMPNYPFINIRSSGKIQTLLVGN
# Procedure, shortened: as §1
sequence,measurement,setting,value
TCAACA,binding signal,ETV5,"1.04 fold enrichment (6-mer frequency, TF over GST control)"
same,binding signal,SPIC,"1.05 fold enrichment (6-mer frequency, TF over GST control)"
same,binding signal,ELF4,"1.07 fold enrichment (6-mer frequency, TF over GST control)"
same,binding signal,ETV1,"1.06 fold enrichment (6-mer frequency, TF over GST control)"
same,binding signal,ERF,"1.03 fold enrichment (6-mer frequency, TF over GST control)"
same,binding signal,ETV3L,"1.09 fold enrichment (6-mer frequency, TF over GST control)"
same,binding signal,ETS2,"1.07 fold enrichment (6-mer frequency, TF over GST control)"
same,binding signal,SPDEF,"1.07 fold enrichment (6-mer frequency, TF over GST control)"
same,binding signal,ETV3,"1.08 fold enrichment (6-mer frequency, TF over GST control)"
